# Screening data (PubChem)
# Mito fusion yeast: inhibitors of mitochondrial division or activators of mitochondrial fusion | Potency, µM (top dose mostly 46.1 µM), without a hit: top-dose growth rescue (activation), usual class: activators | 320,000 tested, 0.23% active | S. cerevisiae fusion-defective mutant growth rescue, CellTiterGlo 48 h; further: % of control where 0% means no effect; nearly all actives have a fitted effect of over 45% in size
#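 Temperature-sensitive fusion-defective S. cerevisiae (e.g. fzo1-1, mgm1-5) were grown with compound in YPEG medium (3% ethanol, 3% glycerol) for 48 hours at 37C. Growth rescue was measured as viability by CellTiterGlo luminescence after 10 minutes at ambient.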
# BRCA1 expr act: activators of BRCA1 expression; MCF7-BRCA1-FFLuc reporter, luminescence, 48 h; response scale: scaled: vehicle 0%, 10 µM genistein 100%; Potency, µM (highest dose often 46.1 µM), for inactives: at the top dose activation, most hits filed as activators; 380,000 tested, 1.1% active; further: nearly all actives have a fitted effect of over 80% in size
#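 Quantitative HTS in MCF7 cells stably reporting BRCA1 expression via firefly luciferase. Compound treatment lasts 48 h at 37 °C in phenol-red free MEM. Activation is expressed relative to genistein at 10 microM and DMSO.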
# GLP1R ag: activates the human GLP-1 receptor. P43220. HEK293 GLP-1R CRE-luciferase, luminescence, 4-6 h; cells express a hypersensitive GLP-1R form. Potency, µM (top dose mostly 45.6 µM), without a hit: at the highest dose activation, actives largely listed as activators. 380,000 tested, 0.007% active; further: % of control where 0% means no effect
# Target sequence (P43220 whole entry, looked up): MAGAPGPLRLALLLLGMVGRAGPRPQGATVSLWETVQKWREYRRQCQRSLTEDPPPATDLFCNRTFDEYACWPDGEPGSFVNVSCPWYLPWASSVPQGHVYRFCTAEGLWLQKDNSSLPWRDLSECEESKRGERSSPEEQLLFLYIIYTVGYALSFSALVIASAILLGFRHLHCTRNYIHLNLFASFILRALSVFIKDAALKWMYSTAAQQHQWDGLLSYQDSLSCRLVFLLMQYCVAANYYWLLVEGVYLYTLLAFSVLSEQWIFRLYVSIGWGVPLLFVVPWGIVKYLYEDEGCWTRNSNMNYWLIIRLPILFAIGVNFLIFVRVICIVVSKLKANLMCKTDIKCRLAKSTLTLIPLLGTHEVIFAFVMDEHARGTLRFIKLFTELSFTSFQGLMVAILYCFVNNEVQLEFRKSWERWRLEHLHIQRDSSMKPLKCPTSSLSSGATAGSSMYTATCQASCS
# GLP1R cytotox: cytotoxicity in counter-screen for GLP-1R inverse agonists; HEK293 cAMP-luciferase reporter cells, luminescence, 24 h; Potency, µM (top dose mostly 38.3 µM), without a hit: at the highest dose activity change, negative = inhibition, most hits filed as inhibitors; 410,000 tested, 0.13% active;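 further: loss of luciferase light is scored as toxicity; on the % scale 0 is the no-effect control and ±100 the full control effect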
#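 A 23 nL compound transfer followed 12 hours of cell culture at 37 deg C; exposure then lasted 24 hr. Luciferase assay detection reagent was dispensed and plates read for luminescence after a 12 min room-temperature wait.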
# GLP1R inv ag: GLP-1 receptor (human) inverse agonism | P43220 | HEK293 GLP-1R CRE-luciferase, luminescence, 24 h; GLP-1R form is constitutively active | Potency, µM (top dose mostly 38.3 µM), for inactives: at the top dose activity change, negative = inhibition, usual class: inhibitors | 410,000 tested, 1.6% active; further: on the % scale 0 is the no-effect control and ±100 the full control effect; nearly all actives have a fitted effect of over 55% in size
#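 Cells are plated, allowed 12 hours at 37 deg C, then treated with compounds for 24 hr before luciferase detection reagent is added and luminescence is read after 12 min at room temperature. The HEK293 line carries constitutively active GLP-1R with a cAMP-responsive reporter.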
# * = called active by the depositor; u = inconclusive; x = no result shown; [ ] = another dose, or the depositor's remark. Shown are actives, neighbours in structure and some others; about 2.8% of the full set was active somewhere. The call rests on the fitted dose curve; in most records, active means well fitted curve in the direction sought with a large enough effect; inconclusive means small, poorly fitted or top-dose-only effect, or another doubt; inactive means no such curve, though single readings can be large; an effect the other way counts as inactive or inconclusive. Potency means the concentration at half of the fitted maximal effect.
SMILES,Mito fusion yeast,BRCA1 expr act,GLP1R ag,GLP1R cytotox,GLP1R inv ag
CNc1ncc(C(=O)c2ccc(Cl)cc2)s1,4%,4.5µM*,-3%,-25%,-9%
Cc1csc(=Nc2ccccc2)n1CCCN1CCCC1=O,-6%,14%,10%,-1%,15%
O=C(NNc1ccc([N+](=O)[O-])cc1)c1ccccc1Cl,8%,-8%,-3%,1%,1.8µM*
Brc1ccc(-c2nc(-c3ccccc3)no2)o1,-4%,43%,-5%,2%,1%
Cc1ccc(Cl)cc1N1CCN(C(=O)c2cnn(C)c2C2CCN(C(=O)OC(C)(C)C)CC2)CC1,x,x,x,-20%,10µM*
O=C(CSc1nnc2ccccn12)Nc1ccc2c(c1)OCO2,3%,4%,2%,-13%,50%
CCOc1ccc(NC(=S)NCCCn2ccnc2)cc1,-6%,0%,-1%,-19%,-18%
COc1ccc(OCCn2c(=O)sc3ccccc32)cc1,27%,10µM*,16%,6%,-7%
Cn1c(SCC(=O)N2CCCC2)nc2cccnc21,2%,8%,-5%,-20%,8%
COc1ccc(NC(=O)Cn2c(-c3ccccc3)cn(-c3ccc(C)cc3)c2=O)cc1,-3%,-17%,-11%,-16%,10µM*
O=C(NC(Cc1ccccc1)C(=O)N1CCc2ccccc2C1)c1ccccc1 (configuration not stated),2%,-31%,13%,2%,8.9µM*
COc1ccc2ccccc2c1C(=O)/C=C\c1ccoc1,10µM*,-28%,-3%,-2%,u
CCC1SC2=NC(C)=C(C(=O)OCC(C)C)C(/C=C/c3ccccc3OC)N2C1=O (configuration not stated),8%,-35%,25%,7%,7.9µM*
Cn1c2ccccc2c(=O)c2ccc(Cl)cc21,x,14µM*,13%,168%,44%
COc1ccccc1NC(=O)CSc1nnc(C2CCCCC2)n1C,6%,-7%,11%,3%,-21%
O=C(Nc1ccccc1Cl)c1ccccc1Cl,2%,44%,-2%,-3%,11%
Cc1onc(-c2ccccc2Cl)c1C(=O)N1CCN(c2cccc(Cl)c2)CC1,1%,-14%,3%,-13%,1µM*
COc1ccc(C(O)c2ncc(-c3cccc(OC)c3)[nH]2)cc1 (configuration not stated),x,16%,6%,-2%,-19%
Cc1ccc2[nH]c(C(=O)O)c(NC(=O)CN3CCN(c4cccc(C)c4C)CC3)c2c1,0%,-27%,5%,-18%,10µM*
Cc1ccc(-c2onc(C)c2C)cc1S(=O)(=O)N1CCCCC1,x,x,x,5%,-24%
COc1ccc(NS(=O)(=O)c2ccc(-c3coc(C)n3)cc2)c(OC)c1,-16%,-16%,-1%,-8%,-28%
O=C1COc2ccc(OCc3ccc(F)cc3)cc21,-6%,2.8µM*,-5%,-9%,12%
CN(C)CCCNC(=O)c1cc(C(=O)c2c(Cl)cccc2Cl)c[nH]1,-3%,-24%,16%,6%,u
Cc1ccc(S(=O)(=O)N2[C@@H](c3ccc(Cl)cc3)C(C(=O)O)=CC[C@H]2c2ccc(Cl)c(Cl)c2)cc1,-13%,-28%,-3%,-25%,3.5µM*
COc1ccc(CCN2C(=O)CSC2=S)cc1OC,-44%,-96%,2%,u,5.6µM*
SMILES,Mito fusion yeast,BRCA1 expr act,GLP1R ag,GLP1R cytotox,GLP1R inv ag
O=C(Nc1cccc(-c2cccc(Cl)c2)c1)C1CCN(Cc2ccc(CO)o2)CC1,0%,-22%,6%,u,3.5µM*
O=C(CSc1cccc[n+]1[O-])NC1CCCCCCC1,6%,26%,-9%,-10%[0.307 µM],-11%[0.307 µM]
CCCCc1ccc(-c2csc(/C(C#N)=C/c3ccc(C)o3)n2)cc1,1%,10%,9%,54%,u
Cc1ccc(C(=O)NCCc2c[nH]c3ccccc23)s1,-3%,3.2µM*,15%,2%,u
O=C(C1COc2ccccc2O1)N1CCN(c2ccccn2)CC1 (configuration not stated),0%,18%,4%,14%,7%
C=C1CCC[C@]2(C)C[C@H]3OC(=O)C(CN4CCCCC4CO)[C@H]3CC12 (some centres not stated),5%,-79%,0%,-10%,63%
CCC(=O)N1CCCc2cc(S(=O)(=O)N3CCC(C(=O)Nc4ccc(F)c(F)c4)CC3)ccc21,x,x,x,-24%,11µM*
O=C(Cn1nnc(-c2cc(C(F)(F)F)cc(C(F)(F)F)c2)n1)NNC(=S)Nc1ccc(Cl)cc1,u,-3%,-4%,4%,u
N=c1c2c(-c3ccccc3)c(-c3ccccc3)n(Cc3ccccc3)c2ncn1CCCn1ccnc1,-3%,-106%,-56%,10µM*,7.9µM*
O=C1OCCN1C(=O)[C@H]1[C@H](c2ccc([N+](=O)[O-])cc2)C(c2cccc(Cl)c2)=NN1c1ccc(Br)cc1,x,-26%,-3%,-21%,u
CCn1c(CNc2ccc(Cl)cc2)nnc1SCc1ccccc1,6%,-33%,-13%,-4%,11µM*
CCOc1ccc(OCc2cccc(C(=O)N3CCOCC3)c2)cc1,4%,-81%,-9%,4%,u
CC(=O)Oc1ccccc1C1=NN(C(=O)/C=C/c2ccccc2)C(c2ccccc2)C1 (configuration not stated),16µM*,-52%,-1%,61%,u
COC(=O)c1ccn(Cc2ccccc2Cl)n1,-3%,13µM*,7%,-20%,u
O=C(/C=C/c1ccc(Br)cc1)N1CCN(c2cccc(C(F)(F)F)c2)CC1,24%,-16%,-2%,-12%,10µM*
Cc1ccccc1NC(=O)c1cccc(Cn2cc(Br)c([N+](=O)[O-])n2)c1,6%,-6%,-1%,-3%,u
CCOc1ccc(N2C(=O)S/C(=C\c3cccn3C)C2=O)cc1,1%,76%,-11%,-23%,8%
O=C(CSc1nc2ccccc2o1)Nc1ccc(N2CCOCC2)c(Cl)c1,-9%,6.3µM*,6%,-16%,u
CCOc1ccc(NC(=O)c2cnn(-c3ccc(C)c(Cl)c3)c2C2CCNCC2)cc1,x,-23%,-2%,u,8.9µM*
CSc1ccc(/C=C(/NC(=O)c2ccco2)C(=O)N2CCCCCC2)cc1,2%,-8%,-3%,-1%,u
NC(=O)C1CCN(c2nc(-c3cccs3)cs2)CC1,-6%,1.3µM*,-2%,x,x
C=CCn1c(SCC(C)=O)nc2scc(-c3ccc(C)o3)c2c1=O,-9%,13µM*,4%,-2%,5%
C/C(=N\NC(=S)NC1CCCCC1)c1cccs1,7%,10%,9%,u,u
COc1ccc(CNC(=O)Cc2csc3ccccc23)cc1OC,x,x,x,6%,8%
Cc1ccc(C)c(N(C)C(=O)c2cn(C)c(=O)c3ccccc23)c1,x,x,x,28%,6.3µM*
